Data as given in the supplement of paper PMC13380429.

System: Vero E6 infected with SARS-CoV-2
Experiment: inhibition of SARS-CoV-2 cytopathic effect; higher = more antiviral protection, active = above 15
Settings: 48 h

Measured: inhibition of SARS-CoV-2 cytopathic effect

O=C1OC2(c3ccccc31)c1cc(I)c(O)c(I)c1Oc1c2cc(I)c(O)c1I [erythrosine]
inactive: 1 nM -2.4% | 8.33 nM -1.04% | 100 nM -2.6% | 833.33 nM -4.79% | 10000 nM -12.8%

CO/N=C1\CN(c2nc3c(cc2F)c(=O)c(C(=O)O)cn3C2CC2)CC1CN (stereo not given) [gemifloxacin]
inactive: 1 nM -4.74% | 8.33 nM -3.09% | 100 nM 0.76% | 833.33 nM 1.02% | 10000 nM 5.76%

CC(C)=CCC/C(C)=C/CC/C(C)=C/CCC(=O)OC/C=C(\C)CCC=C(C)C [geranyl-farnesylacetate]
inactive: 1 nM -0.32% | 8.33 nM 0.94% | 100 nM -2.76% | 833.33 nM 0.87% | 10000 nM 1.54%

CN(Cc1cnc2nc(N)nc(N)c2n1)c1ccc(C(=O)N[C@@H](CCC(=O)O)C(=O)O)cc1 [methotrexate]
inactive: 1 nM -1.04% | 8.33 nM -0.21% | 100 nM -0.4% | 833.33 nM 2% | 10000 nM -1.41%

CCCCCCOc1ccccc1C(N)=O [exalamide]
inactive: 1 nM -5.16% | 8.33 nM -3.3% | 100 nM -2.73% | 833.33 nM -0.34% | 10000 nM -3.76%

CC(C)(C)C(=O)CN1C(=O)[C@H](NC(=O)Nc2cccc(C(=O)O)c2)CN(C2CCCCC2)c2ccccc21 [nastorazepide]
inactive: 1 nM -1.25% | 8.33 nM -0.99% | 100 nM 0.77% | 833.33 nM 0.71% | 10000 nM -1.1%

Cc1cc(Nc2nc(N[C@@H](C)c3ccc(F)cc3)c(C#N)cc2F)n[nH]1
inactive: 1 nM 0.59% | 8.33 nM 0.82% | 100 nM -1.14% | 833.33 nM -3.33% | 10000 nM -13%

O=[N+]([O-])c1ccc2nc(COCc3nc4ccc([N+](=O)[O-])cc4[nH]3)[nH]c2c1
inactive: 1 nM -1.36% | 8.33 nM -1.65% | 100 nM -4.45% | 833.33 nM 0.4% | 10000 nM -0.17%

Cc1cc(C)cc(OCC2CNC(=O)O2)c1 (stereo not given) [metaxalone]
inactive: 1 nM -1.78% | 8.33 nM -2.7% | 100 nM -1.26% | 833.33 nM 1.04% | 10000 nM -0.42%

COc1ccccc1N1CCN(CCCCN2C(=O)c3ccccc3C2=O)CC1
inactive: 1 nM -0.49% | 8.33 nM -1.04% | 100 nM 2.68% | 833.33 nM 1.7% | 10000 nM 4.74%

CCCCCCOc1nsnc1C1=CCCN(C)C1 [xanomeline]
inactive: 1 nM 0.86% | 8.33 nM -0.07% | 100 nM -1.23% | 833.33 nM -1.94% | 10000 nM -0.8%

O=C(O)CCc1c[nH]c2ccccc12
inactive: 1 nM 0.05% | 8.33 nM -0.38% | 100 nM -1.18% | 833.33 nM -0.72% | 10000 nM -0.06%

CN1[C@@H]2CC[C@H]1C[C@@H](OC(c1ccccc1)c1ccccc1)C2 [benztropine-mesylate]
inactive: 1 nM 1.74% | 8.33 nM -0.55% | 100 nM 1.26% | 833.33 nM -8.96% | 10000 nM -7.74%

CC(C)(C)c1nc(-c2cccc(NS(=O)(=O)c3c(F)cccc3F)c2F)c(-c2ccnc(N)n2)s1 [dabrafenib]
inactive: 1 nM -0.66% | 8.33 nM -0.54% | 100 nM 0.25% | 833.33 nM -1.77% | 10000 nM 13.1%

Nc1nc(O)c2ncn(CCC(CO)CO)c2n1 [penciclovir]
inactive: 1 nM -0.77% | 8.33 nM -0.01% | 100 nM -0.81% | 833.33 nM 0.81% | 10000 nM -2.4%

O=C1c2ccccc2C(=O)C1c1ccc(Br)cc1 [bromindione]
inactive: 1 nM -0.87% | 8.33 nM 2.1% | 100 nM -2.65% | 833.33 nM 1.04% | 10000 nM 0.05%

CC[C@H](C)[C@@H]([C@@H](CC(=O)N1CCC[C@H]1[C@H](OC)[C@@H](C)C(=O)N[C@@H](Cc1ccccc1)c1nccs1)OC)N(C)C(=O)[C@@H](NC(=O)[C@H](C(C)C)N(C)C)C(C)C [dolastatin-10]
inactive: 1 nM -1.47% | 8.33 nM 0.79% | 100 nM -2.31% | 833.33 nM -3% | 10000 nM 0.49%

NC(=S)N/N=C/c1ccncc1 [perchlozone]
inactive: 1 nM 2.2% | 8.33 nM 1.74% | 100 nM 0.96% | 833.33 nM 2.38% | 10000 nM 3.63%
